# Data from ChEMBL document CHEMBL3988442, “University of Dundee, Small-Polar-MMV Screening Library” (2021).
# The campaign covered roughly 69,000 compounds. About 1,000 (1.4%) showed an effect of 50% or more. For the sample, strong results were picked, then their nearest neighbours and some compounds at random.
# System: Leishmania donovani
# Test: Leishmania intramacrophage assay
# Assay type: functional, organism-based
# Design: scale not given: in the data most compounds retested in dose-response had high values
compound,measurement,setting,value
CCC[C@@H]1CN(c2cncc(C(=O)N3CCOCC3)n2)C[C@H]1N(C)C,Percent Effect,"30.3 µM, […]",5.453%
FC(F)(F)CCc1ccnc(N2CCN(CCc3ccncc3)CC2)n1,Percent Effect,"30.3 µM, […]",-20.06%
NC(=O)c1cccc(CCNCc2cnc(-c3cccs3)s2)c1,Percent Effect,"30.3 µM, […]",8.667%
Cc1nn(C)c2ncnc(N3CCC(O)(CN4CCCC4)CC3)c12,Percent Effect,"30.3 µM, […]",8.338%
CC(=O)c1cn(CCC(=O)N[C@H](C(=O)O)C(C)C)c2ccccc12,Percent Effect,"30 µM, 30.03 µM",8.027%
CC(=O)c1cn(CCC(=O)N[C@@H](CC(C)C)C(=O)O)c2ccccc12,Percent Effect,"30.3 µM, […]",32.27%
CC[C@@H](C)[C@H](NC(=O)CCn1cc(C(C)=O)c2ccccc21)C(=O)O,Percent Effect,"30.3 µM, […]",56.09%
CCC1=N[C@@]2(CC[C@@H]3CN(CC4CC4)C[C@@H]32)C(=O)N1C.O=C(O)C(F)(F)F,Percent Effect,"30 µM, 30.03 µM",21.68%
Cc1ccc2cccc(S(=O)(=O)N(C)C3CCCN(C)C3)c2n1 (stereo not given),Percent Effect,"30.3 µM, […]",25.11%
CN1CCCC(N(C)S(=O)(=O)c2cccc3ncccc23)C1 (stereo not given),Percent Effect,"30.3 µM, […]",59.16%
CN(C1CCCN(c2ccccn2)C1)S(C)(=O)=O (stereo not given),Percent Effect,"30.3 µM, […]",25.41%
O=C(CNc1cc(-n2cnnn2)ccc1F)NCc1ccccc1,Percent Effect,"30.3 µM, […]",43.45%
CCOc1ccccc1CCN1Cc2ncccc2C1=O,Percent Effect,"30.3 µM, […]",-1.003%
Cc1nn(C)c(C)c1C1CCCN1c1ncnc2sccc12 (stereo not given),Percent Effect,"30.3 µM, […]",33.23%
Cc1nn(C)c(Cl)c1C1CCCN1c1ncnc2sccc12 (stereo not given),Percent Effect,"30 µM, 30.03 µM",51.25%
COc1c(C2CCCN2c2ncnc3sccc23)c(C)nn1C (stereo not given),Percent Effect,"30.3 µM, […]",26.6%
CC(=O)C(Cc1ccccc1)NC(=O)CSc1nccn1C1CC1 (stereo not given),Percent Effect,"30.3 µM, […]",7.269%
Cc1noc(C)c1CN1CCC2(CCN(Cc3cccc(F)c3)CC2)C1.O=C(O)C(F)(F)F.O=C(O)C(F)(F)F,Percent Effect,"30.3 µM, […]",59.23%
Cc1noc(C)c1CN1CCN(Cc2ccncc2)c2ncccc2C1.O=C(O)C(F)(F)F.O=C(O)C(F)(F)F.O=C(O)C(F)(F)F,Percent Effect,"30 µM, 30.03 µM",-14.87%
Cc1noc(C)c1CN1CCN(Cc2cccnc2)c2ncccc2C1.O=C(O)C(F)(F)F.O=C(O)C(F)(F)F.O=C(O)C(F)(F)F,Percent Effect,"30.3 µM, […]",57.48%
CCC(=O)N1CCC2(CCN(Cc3cccc(F)c3)CC2)CC1.O=C(O)C(F)(F)F,Percent Effect,"30.3 µM, […]",2.147%
Cc1noc(C)c1CN1CCO[C@H]2CN(Cc3cccc(F)c3)C[C@H]21.O=C(O)C(F)(F)F.O=C(O)C(F)(F)F,Percent Effect,"30.3 µM, […]",56.73%
CC(=O)N1CCC2(CCN(Cc3cccc(F)c3)CC2)CC1.O=C(O)C(F)(F)F,Percent Effect,"30.3 µM, […]",20%
Cc1noc(C)c1CN1CCO[C@H]2CN(C(=O)C3CCOCC3)C[C@H]21.O=C(O)C(F)(F)F,Percent Effect,"30.3 µM, […]",32.17%
Cc1noc(C)c1CN1CCN(CC2CC2)c2ncccc2C1.O=C(O)C(F)(F)F.O=C(O)C(F)(F)F,Percent Effect,"30 µM, 30.03 µM",23.02%
Cc1noc(C)c1CN1CCO[C@H]2CN(Cc3ccc(F)cc3)C[C@H]21.O=C(O)C(F)(F)F.O=C(O)C(F)(F)F,Percent Effect,"30.3 µM, […]",23.07%
Cc1ccc(-c2nc(C(=O)N(C)CC(=O)N(C)C)cs2)c(C)c1,Percent Effect,"30.3 µM, […]",-31.91%
CCS(=O)(=O)N1CCC(NCC2CNc3cc(C)nn3C2)CC1 (stereo not given),Percent Effect,"30.3 µM, […]",-7.273%
CC(=O)N1CC(=O)N(c2ccsc2)CC12CCN(Cc1ccoc1)C2 (stereo not given),Percent Effect,"30.3 µM, […]",14.63%
CC1CN(C)CCN1C(=O)c1ccn(-c2cccc(F)c2)n1 (stereo not given),Percent Effect,30 µM,3.559%
CCc1nnc(CNC2CCc3nc(C(C)C)nn3C2)o1 (stereo not given),Percent Effect,"30.3 µM, […]",-6.024%
Cc1csc(-c2cccc(NC(=O)N3CCOCC3)c2)n1,Percent Effect,"30.3 µM, […]",24.69%
Cc1csc(-c2ccc(NC(=O)N3CCOCC3)cc2)n1,Percent Effect,"30.3 µM, […]",-0.9004%
Cc1csc(NC(=O)c2ccc(NC(=O)N3CCOCC3)cc2)n1,Percent Effect,"30.3 µM, […]",69.81%
COc1ccc2cc(CN(C)C(C)c3nc(C4CC4)no3)ccc2c1 (stereo not given),Percent Effect,"30.3 µM, […]",57.64%
COc1ccc2cc(CN(C)C(C)c3nc(C(C)(C)C)no3)ccc2c1 (stereo not given),Percent Effect,"30.3 µM, […]",20.66%
CC(c1nc(C2CC2)no1)N(C)Cc1ccc2c(c1)OCCO2 (stereo not given),Percent Effect,"30.3 µM, […]",14.22%
CSCc1noc(CNC(=O)c2cc(C)c(C)[nH]c2=O)n1,Percent Effect,"30.3 µM, […]",20.7%
O=C(CN1CCC(Nc2ncccn2)CC1)Nc1ccccc1,Percent Effect,"30.3 µM, […]",51.04%
Cc1cnc(NC2CCN(CC(=O)Nc3ccccc3)CC2)nc1C,Percent Effect,"30.3 µM, […]",18.37%
COc1ccnc(NC2CCN(CC(=O)Nc3ccccc3)CC2)n1,Percent Effect,"30.3 µM, […]",-0.8363%
CCc1nnc(CN(CC)C(=O)C2CC(=O)N(C3CCCC3)C2)o1 (stereo not given),Percent Effect,"30.3 µM, […]",-15.82%
Cc1nn(C)c(Oc2ccc(Cl)cc2)c1CN1CCC(CN)C1 (stereo not given),Percent Effect,"30.3 µM, […]",74.8%
Cc1nn(C)c(Oc2ccc(Cl)cc2)c1CN1CCOC(CN)C1 (stereo not given),Percent Effect,"30.3 µM, […]",3.142%
Cc1nn(C)c(Oc2ccc(Cl)cc2)c1CN1CC[C@H](CO)[C@@H](O)C1,Percent Effect,"30.3 µM, […]",9.933%
Cc1cccc(SC2CCN(C(=O)CCCn3cnnn3)CC2)c1,Percent Effect,"30.3 µM, […]",53.34%
Cc1cccc(SC2CCN(C(=O)CCCS(N)(=O)=O)CC2)c1,Percent Effect,"30.3 µM, […]",24.28%
CC(=O)NCCCC(=O)N1CCC(Sc2cccc(C)c2)CC1,Percent Effect,"30.3 µM, […]",42.91%
CCOCC(=O)N1CSCC1C(=O)N(C)Cc1ccco1 (stereo not given),Percent Effect,30 µM,13.38%
CCCc1nc(N2CC[C@@H](c3ccc4ccccc4c3)[C@H](O)C2)no1,Percent Effect,"30.3 µM, […]",50.36%
Cc1nc(N2CC[C@@H](c3ccc4ccccc4c3)[C@H](O)C2)no1,Percent Effect,"30.3 µM, […]",18.28%
CCCc1nc(N2CC[C@@H](c3ccc4c(c3)OCO4)[C@H](O)C2)no1,Percent Effect,"30.3 µM, […]",11.09%
Cc1cc(N2CCc3c(nc(C(C)C)n3C)C2)nc(N)n1,Percent Effect,"30.3 µM, […]",17.43%
Cc1nc(C)n(CC2CN(CC(=O)Nc3cccnc3)CCO2)n1 (stereo not given),Percent Effect,"30 µM, 30.03 µM",31.54%
Cc1nc(C)n(CC2CCCN(CC(=O)Nc3cccnc3)C2)n1 (stereo not given),Percent Effect,"30.3 µM, […]",59.36%
Cc1nc(C)n(CC2CCCN2CC(=O)Nc2ccncc2)n1 (stereo not given),Percent Effect,"30.3 µM, […]",50.98%
Cc1nc(C)n(CC2CCCN2CC(=O)Nc2cccnc2)n1 (stereo not given),Percent Effect,"30.3 µM, […]",2.659%
Cc1nc(C)n(CC2CCCN(CC(=O)Nc3ccncc3)C2)n1 (stereo not given),Percent Effect,30 µM,29.85%
Cc1nc(C)n(CC2CCCCN2CC(=O)Nc2ccncc2)n1 (stereo not given),Percent Effect,"30 µM, 30.03 µM",-8.014%
Cc1nc(CN(C)C2CCCN(Cc3noc(C4CC4)n3)C2)oc1C (stereo not given),Percent Effect,30 µM,-8.721%
